A number with no mark means an inactive call. Entries that show only a call come without a potency. Active and inactive are the calls of the source. Unless noted, calls come from the whole dose curve; as a rule, active = well fitted curve in the direction sought with a large enough effect in the repeat runs; inconclusive = weak or mixed curves; inactive = flat fitted curve, though single readings scatter.
Assays:
[1] = qHTS assay to test for compound auto fluorescence at 460 nm (blue) in HEK293 cell free culture (AID 720681)
Method in brief: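 Compounds were added to cell-free DMEM with 10% FBS and fluorescence read directly. The blue channel used 405 nm excitation and 460 nm emission, with triamterene as the reference fluorophore.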

[2] = qHTS assay to test for compound auto fluorescence at 535 nm (green) in HEK293 cell free culture (AID 720682)
Method in brief: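 Green-channel intensity (Ex/Em 485/535 nm) was recorded from compound-treated wells containing only DMEM with 10% FBS. Fluorescein provided the equivalency standard.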

[3] = qHTS assay to test for compound auto fluorescence at 590 nm (red) in HEK293 cell free culture (AID 720683)
Method in brief: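 Cell-free wells of DMEM with 10% FBS received compound, and intrinsic fluorescence was read at excitation/emission 540/590 nm. Values expressed as equivalence to Rose Bengal sodium.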

[4] = qHTS assay to test for compound auto fluorescence at 590 nm (red) in HepG2 cell free culture (AID 720684)
Method in brief: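 Compound was pinned into wells holding MEM with 10% FBS and no cells, and red fluorescence was read at Ex/Em 540/590 nm. Signal is expressed as auto fluorescence equivalency relative to Rose Bengal sodium.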

[5] = qHTS assay to test for compound auto fluorescence at 460 nm (blue) in HepG2 cell free culture (AID 720685)
Method in brief: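 Compound (23 nL) or DMSO pinned into cell-free MEM with 10% FBS; blue fluorescence read at 405/460 nm excitation/emission, expressed as auto-fluorescence equivalency to triamterene.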

[6] = qHTS assay to test for compound auto fluorescence at 535 nm (green) in HepG2 cell free culture (AID 720686)
[7] = qHTS assay to test for compound auto fluorescence at 460 nm (blue) in HepG2 cells (AID 720687)
Method in brief: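 HepG2 cells in MEM with 10% FBS, attached overnight at 37 C, were exposed to compound or DMSO for 1 hr at 37 C, 5% CO2. Blue fluorescence was read at 405/460 nm, with triamterene as reference fluorophore.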

[8] = biological target: Glucocorticoid receptor (Homo sapiens) (UniProt P04150); experiment: qHTS assay to identify small molecule agonists of the glucocorticoid receptor (GR) signaling pathway (AID 720691; active = well fitted activation curve with a large enough effect in the signal ratio in the repeat runs, not every such curve was filed as active; inconclusive = weak or mixed curves, or effect the other way; inactive = no such curve, though single readings can be large or run the other way; the % refers to the signal ratio; note: potency is the fitted concentration of half-maximal effect); settings: GR-bla HeLa, beta-lactamase reporter ratio, 18 h; activation: at 62.4 µM (top of the series) unless noted
Glucocorticoid receptor (Homo sapiens), sequence (P04150 whole entry, looked up): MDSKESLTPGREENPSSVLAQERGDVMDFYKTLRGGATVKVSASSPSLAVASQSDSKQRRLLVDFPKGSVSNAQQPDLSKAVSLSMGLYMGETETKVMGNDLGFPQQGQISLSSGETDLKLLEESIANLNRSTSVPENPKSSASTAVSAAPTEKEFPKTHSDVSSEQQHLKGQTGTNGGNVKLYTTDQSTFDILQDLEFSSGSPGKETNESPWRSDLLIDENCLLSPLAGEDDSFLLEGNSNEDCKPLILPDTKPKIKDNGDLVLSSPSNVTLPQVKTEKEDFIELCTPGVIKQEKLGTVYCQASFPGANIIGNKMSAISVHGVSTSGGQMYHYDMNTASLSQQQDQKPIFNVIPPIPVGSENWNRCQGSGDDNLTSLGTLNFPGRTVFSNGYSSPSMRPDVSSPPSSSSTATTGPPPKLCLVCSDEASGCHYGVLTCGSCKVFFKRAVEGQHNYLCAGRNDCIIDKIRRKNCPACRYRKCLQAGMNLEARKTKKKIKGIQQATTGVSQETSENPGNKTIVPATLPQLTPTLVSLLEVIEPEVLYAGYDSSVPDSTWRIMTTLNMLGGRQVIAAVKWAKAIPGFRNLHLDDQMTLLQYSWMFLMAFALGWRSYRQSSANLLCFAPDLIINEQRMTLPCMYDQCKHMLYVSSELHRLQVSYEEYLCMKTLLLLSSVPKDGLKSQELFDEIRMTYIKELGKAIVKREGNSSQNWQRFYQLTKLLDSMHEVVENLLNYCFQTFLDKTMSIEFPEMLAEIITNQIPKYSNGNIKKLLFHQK
Method in brief: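 Reporter read-out: fluorescence intensity following 2 h room-temperature LiveBLAzer B/G FRET substrate loading. Prior step: GR-bla HeLa cells held 4 h, then treated 18 h at 37 C.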

[9] = biological target: Glucocorticoid receptor (Homo sapiens) (UniProt P04150); experiment: qHTS assay to identify small molecule antagonists of the glucocorticoid receptor (GR) signaling pathway (AID 720692; active = well fitted inhibition curve with a large enough effect in the signal ratio in the repeat runs, not every such curve was filed as active; inconclusive = weak or mixed curves, or effect the other way; inactive = no such curve, though single readings can be large or run the other way; the % refers to the signal ratio; note: potency is the fitted concentration of half-maximal effect)
Method in brief: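 Dexamethasone (5 nM final) stimulated a stably integrated GRE-beta-lactamase reporter in HeLa cells during 18 h co-incubation with compounds; signal was quantified as fluorescence intensity of B/G FRET substrate after 2 h.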

CCCCCCCCCCCCCCCCOS(=O)(=O)O
outcome [1]: inactive | outcome [2]: inactive | Potency [3]: inactive | Potency [4]: inactive | outcome [5]: inactive | Potency [6]: inactive | outcome [7]: inactive

C=C(C)C(=O)OCC
outcome [1]: inactive | outcome [2]: inactive | Potency [3]: inactive | Potency [4]: inactive | Potency [6]: inactive | outcome [7]: inactive | Potency [8]: inactive | Potency [9]: inactive

COC(C)(C)CCO
outcome [1]: inactive | outcome [2]: inactive | Potency [3]: inactive | outcome [5]: inactive | Potency [6]: inactive | outcome [7]: inactive | Potency [8]: inactive | Potency [9]: inactive

CCCCCCCCCc1ccc(OCCOCCO)cc1
outcome [1]: inactive | Potency [4]: inactive | Potency [6]: inactive | outcome [7]: inactive | Potency [8]: inactive

NCC(=O)O
outcome [1]: inactive | outcome [2]: inactive | Potency [3]: inactive | Potency [4]: inactive | outcome [5]: inactive | Potency [6]: inactive | outcome [7]: inactive | Potency [8]: inactive | Potency [9]: inactive

O=C(OCCc1ccccc1)c1ccccc1
outcome [1]: inactive | outcome [5]: inactive | Potency [6]: inactive | outcome [7]: inactive | Potency [8]: inactive

C[C@@H](c1ncncc1F)C(O)(Cn1cncn1)c1ccc(F)cc1F (some centres not stated)
outcome [1]: inactive | outcome [2]: inactive | Potency [3]: inactive | Potency [4]: inactive | outcome [5]: inactive | Potency [6]: inactive | outcome [7]: inactive | Potency [8]: inactive | Potency [9]: inactive

C=CC(=O)OCCOCCOC(=O)C=C
outcome [1]: inactive | outcome [2]: inactive | Potency [3]: inactive | Potency [4]: inactive | Potency [6]: inactive | outcome [7]: inactive | Potency [8]: inactive

CCCn1cnc2c1c(=O)n(CCCCC(C)=O)c(=O)n2C
outcome [1]: inactive | outcome [2]: inactive | Potency [3]: inactive | outcome [5]: inactive | Potency [6]: inactive | outcome [7]: inactive | Potency [8]: inactive | Potency [9]: inactive

CCCCCCCCCCO[C@@H]1O[C@H](CO)[C@@H](O)[C@H](O)[C@H]1O
outcome [1]: inactive | Potency [3]: inactive | outcome [5]: inactive | Potency [6]: inactive | outcome [7]: inactive

CC(=O)c1ccc2c(c1)N(CCCN1CCC(CCO)CC1)c1ccccc1S2
fluorescence, % of fluorescent control [1]: -0.0632% [at 18.6 µM] | activity change [2]: -0.164% [at 18.6 µM] | fluorescence, % of fluorescent control [3]: -0.134% [at 18.6 µM] | fluorescence, % of Rose Bengal [4]: 0.583% [at 18.6 µM] | fluorescence, % of fluorescent control [5]: -0.0052% [at 18.6 µM] | fluorescence, % of fluorescein control [6]: 0.041% [at 18.6 µM] | fluorescence, % of fluorescent control [7]: -0.011% [at 18.6 µM] | Potency [8]: inactive | Potency [9]: inactive

OCCNCc1ccccc1
outcome [1]: inactive | outcome [2]: inactive | Potency [3]: inactive | Potency [4]: inactive | outcome [5]: inactive | Potency [6]: inactive | outcome [7]: inactive | Potency [8]: inactive | Potency [9]: inactive

CCCCC(=O)OCC(=O)[C@H]1[C@H](C)C[C@H]2[C@@H]3C[C@H](F)C4=CC(=O)C=C[C@]4(C)[C@@]3(F)[C@@H](O)C[C@@]21C
outcome [1]: inactive | outcome [2]: inactive | Potency [3]: inactive | Potency [4]: inactive | outcome [5]: inactive | Potency [6]: inactive | outcome [7]: inactive | Potency [8]: 0.0076 µM [inconclusive] (active)

C[Si](C)(CCCN)O[Si](C)(C)CCCN
outcome [1]: inactive | outcome [2]: inactive | Potency [3]: inactive | Potency [4]: inactive | Potency [6]: inactive | outcome [7]: inactive | Potency [8]: inactive | Potency [9]: inactive

CC(=O)[O][Al]
outcome [1]: inactive | Potency [3]: inactive | Potency [4]: inactive | outcome [5]: inactive | Potency [6]: inactive | outcome [7]: inactive

C#CCN(C)CCCOc1ccc(Cl)cc1Cl
outcome [1]: inactive | outcome [2]: inactive | Potency [3]: inactive | Potency [4]: inactive | outcome [5]: inactive | Potency [6]: inactive | outcome [7]: inactive | Potency [8]: inactive | Potency [9]: inactive

O=[N+]([O-])c1cccc(S(=O)(=O)O)c1
outcome [1]: inactive | outcome [2]: inactive | Potency [3]: inactive | Potency [4]: inactive | outcome [5]: inactive | Potency [6]: inactive | outcome [7]: inactive | Potency [8]: inactive | Potency [9]: inactive

CN(C)CCN(Cc1ccccc1)c1ccccn1
outcome [1]: inactive | outcome [2]: inactive | Potency [3]: inactive | Potency [6]: inactive | outcome [7]: inactive | Potency [8]: inactive | Potency [9]: inactive

O=CC1CC=CCC1 (configuration not stated)
outcome [1]: inactive | outcome [2]: inactive | Potency [4]: inactive | outcome [5]: inactive | Potency [6]: inactive | outcome [7]: inactive

O=C(O)c1ccc(S(=O)(=O)O)cc1C(=O)O
outcome [1]: inactive | Potency [3]: inactive | Potency [4]: inactive | outcome [5]: inactive | Potency [6]: inactive | outcome [7]: inactive

N=c1ccn2c(n1)O[C@H]1[C@H](O)[C@@H](CO)O[C@H]12
outcome [1]: inactive | outcome [2]: inactive | Potency [3]: inactive | Potency [4]: inactive | outcome [5]: inactive | Potency [6]: inactive | outcome [7]: inactive | Potency [8]: inactive | Potency [9]: inactive

Cc1cccc(C)c1OCC(=O)N[C@@H](Cc1ccccc1)[C@@H](O)C[C@H](Cc1ccccc1)NC(=O)[C@H](C(C)C)N1CCCNC1=O
outcome [1]: inactive | Potency [3]: inactive | Potency [4]: inactive | outcome [5]: inactive | Potency [6]: inactive | outcome [7]: inactive | Potency [8]: inactive | Potency [9]: 23.9 µM (active)

CCCCCCCCO[C@@H]1O[C@H](CO)[C@@H](O)[C@H](O)[C@H]1O
outcome [1]: inactive | outcome [2]: inactive | Potency [3]: inactive | Potency [4]: inactive | outcome [5]: inactive | Potency [6]: inactive | outcome [7]: inactive | Potency [8]: inactive | Potency [9]: inactive

CCO[Si](CCCCl)(OCC)OCC
outcome [1]: inactive | outcome [2]: inactive | Potency [3]: inactive | Potency [6]: inactive | outcome [7]: inactive | Potency [8]: inactive | Potency [9]: inactive

COc1cc2c(cc1OC)C(C(C(=O)N(CCc1ccc(OC)c(OC)c1OC)CCc1ccc(OC)c(OC)c1OC)c1ccccc1)=NCC2 (configuration not stated)
outcome [1]: inactive | Potency [3]: inactive | Potency [4]: inactive | outcome [5]: inactive | Potency [6]: inactive | outcome [7]: inactive

COc1cc2nc(N(C)CCCNC(=O)C3CCCO3)nc(N)c2cc1OC (configuration not stated)
fluorescence, % of fluorescent control [1]: -0.0154% [at 18.6 µM] | activity change [2]: -0.131% [at 18.6 µM] | fluorescence, % of fluorescent control [3]: -0.206% [at 18.6 µM] | fluorescence, % of Rose Bengal [4]: -0.324% [at 18.6 µM] | fluorescence, % of fluorescein control [6]: -0.0969% [at 18.6 µM] | fluorescence, % of fluorescent control [7]: 0.136% [at 18.6 µM] | Potency [8]: inactive | Potency [9]: inactive

Cc1oc(-c2ccccc2)nc1CCOc1cccc2c1ccn2CCC(=O)O
outcome [1]: inactive | Potency [3]: inactive | Potency [4]: inactive | outcome [5]: inactive | Potency [6]: inactive | outcome [7]: inactive | Potency [8]: inactive | Potency [9]: inactive

CCc1cc(C2=C(C(=O)O)N(c3ccccc3C(F)(F)F)S(=O)(=O)c3ccccc32)cc2c1OCO2
outcome [1]: inactive | outcome [2]: inactive | Potency [3]: inactive | Potency [4]: inactive | outcome [5]: inactive | Potency [6]: inactive | outcome [7]: inactive | Potency [8]: inactive

CN1C[C@H]2c3ccccc3Oc3ccc(Cl)cc3[C@@H]2C1
outcome [1]: inactive | outcome [2]: inactive | Potency [3]: inactive | Potency [4]: inactive | outcome [5]: inactive | Potency [6]: inactive | outcome [7]: inactive | Potency [8]: inactive

Cc1ncc(CO)c(C=O)c1O
outcome [1]: inactive | outcome [2]: inactive | Potency [3]: inactive | Potency [4]: inactive | Potency [6]: inactive | outcome [7]: inactive | Potency [8]: inactive | Potency [9]: inactive

CC(C)(CO)[N+](=O)[O-]
outcome [1]: inactive | outcome [2]: inactive | Potency [3]: inactive | Potency [4]: inactive | outcome [5]: inactive | Potency [6]: inactive | outcome [7]: inactive | Potency [8]: inactive | Potency [9]: inactive

CCOC(=O)C1=C[C@]2(CC)CCCN3CCc4c(n1c1ccccc41)[C@@H]32
outcome [1]: inactive | outcome [2]: inactive | Potency [3]: inactive | Potency [4]: inactive | outcome [5]: inactive | Potency [6]: inactive | outcome [7]: inactive | Potency [8]: inactive | Potency [9]: inactive

CCCCCCCCCCCCCCCCCCOS(=O)(=O)O
outcome [1]: inactive | outcome [2]: inactive | Potency [3]: inactive | Potency [4]: inactive | Potency [6]: inactive | outcome [7]: inactive | Potency [8]: inactive
